This is a sample that favours compounds with a hit; in the whole collection about 19% have one here.
IL-1B inflam inh = qHTS for Inhibitors of Inflammasome Signaling: IL-1-beta AlphaLISA Primary Screen | activity change, % at 57.5 µM | 360,000 tested, 4.7% active | THP-1 LPS/ATP IL-1B secretion, AlphaLISA, 16 h; stronger effect = lower value; in the data active means activity change below about -50%; inconclusive means mostly about -30% to -49%
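THP-1 cells pretreated 1 hr with compounds (up to 57.5 uM final), then stimulated with LPS (250 ng/mL final) plus ATP (1.25 mM final); secreted IL-1B measured by AlphaLISA after 16 hr, decreased signal indicating inhibition.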
DT40 TDP1 no CPT = qHTS for Inhibitors of human tyrosyl-DNA phosphodiesterase 1 (TDP1): qHTS in cells in absence of CPT | DT40 Tdp1-/- hTDP1 cells, no CPT, ATP luminescence, 48 h | AID 686978, 2013 | Potency, µM (highest dose often 46.2 µM), hits mostly inhibitors | 420,000 tested, 15% active; further: nearly all actives have a fitted effect of over 55% in size
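Growth of hTDP1-complemented DT40 Tdp1-knockout cells is measured by ATP luminescence after at least 48 hr compound exposure at 37 °C, with DMSO substituting for the 20 nM CPT used in the parallel screen.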
HT1080NT lethal = qHTS for induction of synthetic lethality in tumor cells producing 2HG: qHTS for the HT-1080-NT fibrosarcoma cell line. HT-1080-NT fibrosarcoma viability, CellTiter-Glo ATP luminescence, 48 h. Potency, µM (series often up to 46.1 µM), hits mostly cytotoxic. 360,000 tested, 1.6% active. AID 686970, 2013;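 further: NT is the 2HG producing partner of a matched IDH1 knockdown line; nearly all actives have a fitted effect of over 55% in size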
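Toxicity toward the 2HG-producing NT line was scored as %Activity, normalised to DMSO and no-cell wells, from CellTiter-Glo luminescence after 48 hours' treatment.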
DT40 TDP1 CPT = qHTS for Inhibitors of human tyrosyl-DNA phosphodiesterase 1 (TDP1): qHTS in cells in presence of CPT; chicken DT40 Tdp1-/-;hTDP1 cells + 20 nM CPT, ATP luminescence, 48 h; Potency, µM (top dose mostly 46.2 µM), actives largely listed as inhibitors; 420,000 tested, 12% active; further: nearly all actives have a fitted effect of over 55% in size
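Chicken DT40 Tdp1-/- cells stably complemented with human TDP1 were seeded at 400 cells/well in medium containing 20 nM camptothecin, exposed to pin-transferred compounds, and grown at 37 °C for at least 48 hr. Viability was read as ATP luminescence.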
ELG1 DNA repair = qHTS screen for small molecules that inhibit ELG1-dependent DNA repair in human embryonic kidney (HEK293T) cells expressing luciferase-tagged ELG1; HEK293T ELG1-luciferase reporter, luminescence, 16 h; DNA damage induced by 5-fluorouridine; Potency, µM (series often up to 46.1 µM), hits mostly inhibitors; 330,000 tested, 2.3% active; further: nearly all actives have a fitted effect of over 55% in size
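Quantitative HTS, concentration-response format. 2,000 cells/well co-treated with 5-fluorouridine and compound, 16 hr in 5% CO2 at 37 °C; ONE-Glo luminescence read after 30 min.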
HT1080 IDH1KD tx = qHTS for induction of synthetic lethality in tumor cells producing 2HG: qHTS for the HT-1080-IDH1KD cell line | HT-1080 IDH1 knockdown viability, ATP luminescence, 48 h | Potency, µM (doses to about 46.1 µM), most hits filed as cytotoxic | 360,000 tested, 2% active | AID 686971, 2013
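IDH1KD HT-1080 cells, 750/well, RPMI + 5% FBS; compound pinned after 2 h settling; 48 h, 37 °C; CellTiter-Glo luminescence; % activity normalised to DMSO and no-cell wells; curves fitted, classed by r2 and efficacy.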
Numbers stand for hits; 0 = inactive; ? = inconclusive; - = not tested or not shown; [ ] = dose if it differs, or a comment. Unless noted, the call rests on the fitted dose curve; in most records, active means well fitted curve in the direction sought with a large enough effect; inconclusive means small, poorly fitted or top-dose-only effect, or another doubt; inactive means no such curve, though single readings can be large; an effect the other way counts as inactive or inconclusive.

SMILES | IL-1B inflam inh | DT40 TDP1 no CPT | HT1080NT lethal | DT40 TDP1 CPT | ELG1 DNA repair | HT1080 IDH1KD tx
O=c1c2sc3ccccc3c2n(Cc2ccc(Cl)cc2)c(=O)n1Cc1ccco1 | - | 8.2µM | - | ? | - | -
Cc1cc(NS(=O)(=O)c2ccc(NC(=O)COc3ccccc3Br)cc2)no1 | - | 0 | - | 0 | - | -
CNC[C@@H]1OCc2cnnn2CCCC(=O)N([C@H](C)CO)C[C@H]1C | 0 | 0 | 0 | 0 | - | 0
O=C(Nc1nnc(-c2ccco2)o1)c1ccc(Cl)s1 | 0 | 16µM | 0 | 21µM | 0 | ?
COc1ccc(-c2nc3cnc(Nc4cccc(OC)c4)nc3n(C[C@H]3CCCO3)c2=O)cc1 | - | 0 | - | ? | - | -
CCCc1cc(=O)[nH]c(SCc2nc3ccc([N+](=O)[O-])cc3[nH]2)n1 | 0 | ? | 9.2µM | ? | ? | 15µM
O=C(c1ccccc1Cl)N(Cc1ccco1)Cc1ccco1 | - | 15µM | - | 21µM | - | -
CC(=O)OCC(=O)[C@@]12N=C(C)O[C@@H]1C[C@H]1[C@@H]3CCC4=CC(=O)C=C[C@]4(C)[C@H]3[C@@H](O)C[C@@]12C | - | 0 | - | 0 | - | -
O=C(Nc1ccccc1Oc1ccccc1)c1cc([N+](=O)[O-])ccc1Cl | 0 | ? | 0 | 16µM | ? | 0
Cc1ccc(C)c(N2CCN(C(=O)Cn3nc(Cc4cccnc4)c4ccccc4c3=O)CC2)c1 | - | 23µM | - | ? | - | -
O=C(Nc1cccc(-c2csc(Nc3ccccc3)n2)c1)c1ccccc1 | -61 | 21µM | 0 | ? | ? | 0
COc1cc(CN(C(=O)c2ccc(OC(C)C)cc2)c2ccccn2)cc(OC)c1OC | - | 4.11µM | - | 2.31µM | - | -
CCCNC(=O)N(C)C[C@@H]1Oc2cc(C#C[C@H](C)O)ccc2S(=O)(=O)N([C@H](C)CO)C[C@H]1C | 0 | 0 | 0 | 0 | - | 0
Cc1ccccc1C1CC(c2cccs2)Nc2nnnn21 (stereo not drawn) | ? | 6.5µM | 0 | 0 | 0 | 0
COC(=O)C1=C(C)N(Cc2ccccc2)C(=NCc2ccc3c(c2)OCO3)N[C@H]1c1ccccc1 | -56.5 | 18.4µM | 0 | ? | ? | 0
CC1(c2ccccc2Cl)NC(=O)N(CC(=O)c2ccc3c(c2)OCO3)C1=O (stereo not drawn) | 0 | 0 | 0 | 0 | 0 | 0
COc1ccc(-n2c(=O)c(CCc3ccccc3)nc3cnc(N4CCNCC4)nc32)cc1 | - | 0 | - | ? | - | -
CC(=O)Nc1cc(-c2ccccc2)ccc1O | 0 | ? | 0 | 21µM | 0 | 0
Cc1ccc(-n2nc3cc(C)c(NC(=O)COc4ccccc4)cc3n2)cc1 | - | 0 | - | 0 | - | -
COc1ccc(S(=O)(=O)N2CCCC(C(=O)N3CCN(Cc4ccccc4)CC3)C2)cc1Cl (stereo not drawn) | ? | 15µM | 0 | 21µM | - | 0
Cc1ccc(C)c(Cn2c3ccccc3c3cnn(CC(=O)NCCCc4ccccc4)c(=O)c32)c1 | - | 9.2µM | - | ? | - | -
COc1cc2nc(/C=C/c3cc(OC)c(OC)c(OC)c3)sc2cc1SC | 0 | 5.8µM | ? | 5.8µM | 11.6µM | ?
O=C(c1coc(=O)c(Br)c1)N1CCOCC1 | 0 | 5.2µM | 0 | 5.2µM | 0 | 0
CCn1c2c(c(=O)n3ncc(C(=O)Nc4cccc(Cl)c4C)c13)CN(Cc1ccc(OC)cc1)CC2 | - | ? | - | 21µM | - | -
Nc1nc(Sc2ccc([N+](=O)[O-])cc2[N+](=O)[O-])n[nH]1 | 0 | ? | 0 | ? | ? | 0
SMILES | IL-1B inflam inh | DT40 TDP1 no CPT | HT1080NT lethal | DT40 TDP1 CPT | ELG1 DNA repair | HT1080 IDH1KD tx
Cc1cc(C)cc(NC(=O)N2CCN(C/C=C/c3ccccc3)CC2)c1 | 0 | 0 | 0 | 0 | 0 | 0
O=C(CCl)Nc1cc2[nH]c(=O)[nH]c2cc1Br | -101 | 1.8µM | 10µM | 2.1µM | ? | 6.5µM
O=C(CSc1nnc(-c2ccc(O)cc2)n1Cc1ccco1)c1ccccc1 | 0 | ? | 0 | 0 | ? | 0
COC1=NS(=O)(=O)c2ccccc21 | 0 | 0 | 0 | 0 | 0 | 0
CCCCn1c(SCC(=O)Nc2cc(C(F)(F)F)ccc2Cl)nnc1C(CC)N(C)C (stereo not drawn) | 0 | 21µM | 0 | ? | 0 | 0
COc1cc2ncnc(Nc3ccc4c(c3)OCO4)c2cc1OC | ? | 0 | 0 | 0 | 0 | 0
O=S(=O)(CCS(=O)(=O)c1ccccc1)c1ccccc1 | ? | 0 | 0 | 0 | - | ?
CC1Cc2cc(S(=O)(=O)CCC(=O)NCc3ccco3)ccc2N1C(=O)C1CC1 (stereo not drawn) | 0 | 2.9µM | ? | 6.5µM | 0 | ?
COc1cc2nc(N(C)C)nc(NC3CCN(C)CC3)c2cc1OC | - | 4µM | ? | 4.5µM | - | ?
Cc1nnc(N2CCC(C(=O)NCc3ccc(F)cc3)CC2)c2nn(-c3ccc(Cl)cc3)c(C)c12 | - | ? | - | 16.4µM | - | -
CCOc1ccccc1NS(=O)(=O)c1cc(-c2cnc(C3CC3)o2)ccc1C | - | ? | - | 0 | - | -
CSc1ncccc1C(=O)OCC(=O)c1cccs1 | 0 | 0 | 0 | 0 | 0 | 0
N#C/C(=C(O)\C=C\c1ccccc1)c1nc2ccccc2[nH]1 | 0 | ? | 0 | 0 | 0 | 0
FC(F)(F)c1cccc(OCCN2CCN(Cc3ccccc3)CC2)c1 | 0 | ? | 0 | 20.6µM | 0 | 0
Cc1cc2c([nH]c3ccccc32)c(C)n1 | 0 | 0 | 0 | 0 | 0 | 0
Cc1ccccc1-c1nc(CS(=O)CC(=O)NC(C)CCc2ccccc2)c(C)o1 (stereo not drawn) | 0 | ? | 0 | ? | 0 | 0
O=C(OCc1c(-c2ccccc2)ncc2ccccc12)c1ccc(Cl)cc1Cl | 0 | ? | 0 | ? | 0 | 0
CCN(CC(=O)Nc1ccc(NC(C)=O)cc1)C(=O)c1cccnc1Sc1ccc(C)c(C)c1 | 0 | ? | 0 | 0 | 0 | 0
COc1ccccc1NC(=O)Nc1nc(CC(=O)NCc2ccccn2)cs1 | 0 | 26µM | 0 | ? | ? | 0
Cc1ccc(S(=O)(=O)N2CCN(C(=O)COC(=O)COc3ccccc3C(C)C)CC2)c(C)c1 | 0 | 0 | 0 | 0 | - | 0
Cc1ncc(C(O)c2ccccc2)n1Cc1ccccc1 (stereo not drawn) | 0 | 23.1µM | 0 | ? | - | 0

Screening data from PubChem BioAssay.
